SMN2 splice up: enhancers of SMN2 splice variant expression | HEK293 SMN2-luciferase splicing reporter, luminescence, 30-36 h | Potency, µM (top dose mostly 46.1 µM), for inactives: top-dose activity change, positive = activation, most hits filed as activators | 210,000 compounds, 2.8% hits | AID 1458; note: % of control where 0% means no effect; nearly all actives have a fitted effect of over 55% in size
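HEK293 cells carry an SMN2 minigene-luciferase reporter in which exon 7 inclusion puts luciferase in frame. Cells were seeded at 2000 cells/well, attached for 10-12 hours, then exposed to compounds for 30-36 hours at 37C before ONE-Glo luminescence.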
FLuc counter: counter-screen for miR-21 project: firefly luciferase inhibitors or activators | AID 588342 | P08659 | Potency, µM (highest dose often 57.5 µM), for the others: top-dose activity change, negative = inhibition, actives largely listed as inhibitors | 360,000 compounds, 6.9% hits | purified FLuc, Km substrates, luminescence inhibition;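 note: plate controls were vehicle for no effect and reference inhibitor for full effect; nearly all actives have a fitted effect of over 55% in size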
Target sequence (P08659 whole entry, looked up): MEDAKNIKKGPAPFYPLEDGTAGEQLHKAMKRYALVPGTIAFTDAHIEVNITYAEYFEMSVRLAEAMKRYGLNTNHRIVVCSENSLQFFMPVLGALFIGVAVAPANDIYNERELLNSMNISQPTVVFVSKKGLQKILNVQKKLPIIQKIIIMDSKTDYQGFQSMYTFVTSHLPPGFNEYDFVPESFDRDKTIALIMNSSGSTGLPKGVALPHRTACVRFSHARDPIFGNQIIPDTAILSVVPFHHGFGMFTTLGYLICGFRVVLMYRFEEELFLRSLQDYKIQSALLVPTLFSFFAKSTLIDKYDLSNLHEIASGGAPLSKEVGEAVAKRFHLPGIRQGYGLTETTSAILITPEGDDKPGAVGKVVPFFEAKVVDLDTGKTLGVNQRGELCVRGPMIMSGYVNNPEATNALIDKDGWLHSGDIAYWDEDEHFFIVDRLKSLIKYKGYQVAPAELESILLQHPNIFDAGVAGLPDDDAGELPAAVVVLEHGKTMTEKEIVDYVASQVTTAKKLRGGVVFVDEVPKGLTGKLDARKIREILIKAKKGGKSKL
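Purified P. pyralis luciferase, 10 nM final, with Km-level 10 uM D-luciferin and 10 uM ATP in 50 mM Tris acetate pH 7.5, 10 mM Mg acetate, 0.01% Tween-20, 0.05% BSA; 6-point qHTS titration about 60 µM downward; luminescence read.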
Rab9 prom act: Rab9 promoter activation | Huh7 Rab9 promoter-luciferase reporter, luminescence, 24 h | Potency, µM (top dose mostly 9.22 µM), without a hit: at the top dose activation, negative = inhibition, actives largely listed as activators | 320,000 compounds, 2.8% hits | AID 485297; note: % of control where 0% means no effect; nearly all actives have a fitted effect of over 60% in size
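Cells were plated at 1500 per well in reduced-serum medium with 10% FBS and left 2 h. Compound in DMSO was then added for 24 h at 37 °C. Reporter signal was read by luminescence after 10 min with luciferase detection reagent.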
ELG1 genotox: inducers of genotoxicity in HEK293T ELG1-luciferase cells. HEK293T ELG1-luciferase reporter, luminescence, 16 h. Potency, µM (highest dose often 46 µM), inactives show at the top dose activity change, positive = activation, actives largely listed as activators. 330,000 compounds, 1.3% hits; note: % of control where 0% means no effect; nearly all actives have a fitted effect of over 60% in size
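ELG1-luciferase HEK293T cells, 2,000/well; compound pinned in; 16 hr, 37 °C, 5% CO2; ONE-Glo, 30 min RT; luminescence on CCD imager.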
NPC1 prom act: activates the NPC1 promoter; Huh7 NPC1 promoter luciferase reporter, 24 h; Potency, µM (doses to about 9.22 µM), inactives show at the highest dose activation, usual class: activators; 320,000 compounds, 2.4% hits; note: % of control where 0% means no effect; nearly all actives have a fitted effect of over 60% in size
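Compounds in DMSO were transferred onto Huh7 NPC1-luciferase reporter cells pre-incubated 2 h; after 24 h at 37 °C, Amplite reagent was dispensed and luminescence recorded 10 min later.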
An asterisk follows results filed as active; ? = inconclusive; . = not tested or not shown; [ ] = dose if it differs, or a comment. Shown are actives, neighbours in structure and some others; about 7.5% of the full set was active somewhere. Calls come from the whole dose curve; as a rule, active = well fitted curve in the direction sought with a large enough effect; inconclusive = small, poorly fitted or top-dose-only effect, or another doubt; inactive = no such curve, though single readings can be large; an effect the other way counts as inactive or inconclusive. Potency is the fitted concentration of half-maximal effect.

SMILES	SMN2 splice up	FLuc counter	Rab9 prom act	ELG1 genotox	NPC1 prom act
Cc1ccc(N(C(=O)Cn2nnc(-c3ccc(C)o3)n2)C(C(=O)NC2CCCC2)c2ccco2)cc1 (centres undefined)	28µM*	0%	-6%	4%	2%
Cc1ccc(CC(=O)Nc2nc3c(s2)CCCC3)cc1	.	?	8%	26%	9%
COc1ccc(CC(=O)Nc2cccc(-c3nnc(-c4cccc(C)c4)o3)c2)cc1OC	-126%	?	-15%	-41%	0%
O=c1c2ccccc2oc2cc(NCCCn3ccnc3)ccc12	.	2.4µM*	0.71µM*	?	1.1µM*
O=C(CCC1CCCCC1)NC1CCCCC1	.	.	.	2%	.
COc1cc2[nH]c(-c3ccc(C)cc3)cc(=O)c2cc1OC	?	13µM*	26%	11%	13%
Cc1nc2nc(-c3ccccc3)[nH]n2c(=O)c1Cc1ccccc1	13µM*	19µM*	21%	9%	25%
CCN(C(=O)c1c(C)oc2ncn(CC(C)C)c(=O)c12)c1cccc(Cl)c1	.	1%	.	.	.
COC(=O)c1cc(-c2ccc3ccccc3c2)[nH]c(=O)c1C#N	6%[9.22 µM]	.	.	.	.
O=C(C1CCCN(S(=O)(=O)c2ccccc2)C1)N1CCCCC1 (centres undefined)	.	-1%	-1%	-1%	1%
CN(C)c1ccc(C(c2ccc(N(C)C)cc2)c2ccc([N+](=O)[O-])cc2)cc1	-18%[9.22 µM]	6%	-1%	-6%	-3%
C=CCn1c(COc2ccccc2)nc2ccccc21	.	27µM*	16%	4%	14%
COc1ccc2oc(=O)c(C(=O)NC3CCCCCC3)cc2c1	.	15µM*	-6%	?	25%
Cc1cc2nc(-c3cccc(NC(=O)C(C)C)c3C)oc2cc1C	.	0.48µM*	.	.	.
Cc1ccc(NC(=O)Cn2c(=O)oc3cc(S(=O)(=O)N4CCCCC4)ccc32)c(Cl)c1	-43%	-19%	.	.	.
Cc1ccc(SCc2cc(=O)n3ccsc3n2)c(C)c1	13µM*	15µM*	3.2µM*	?	?
COC(=O)c1ccc(CSc2nc3ccccc3s2)o1	?	17µM*	?	16µM*	?
Cc1c(C(=O)NCc2ccc(F)cc2)sc2nc(-c3ccc(F)cc3)cn12	.	-8%	.	.	.
Cc1cccc(OCC(=O)N2CCC(c3ccccc3)C2)c1 (centres undefined)	16µM*	13µM*	2.8µM*	21µM*	3.2µM*
C/C=C\C=C/C(=O)Nc1cccc(C2=NOC3(C2)C[C@@H](C(N)=O)N(C(=O)/C=C/C=C\C)C3)c1 (some centres undefined)	.	19µM*	5%	6%	8%
CCOC(=O)c1ccc(NC(=O)Cn2c(=O)cc(C(F)(F)F)c3c(C)nn(C)c32)cc1	.	-15%	.	.	.
COc1cc(/C=C2\CCC(C3CCCC3)C2=O)ccc1OC(C)C (centres undefined)	.	15µM*	0%[1.84 µM]	17%	-5%
Cc1cc(C)cc(NC(=O)CCc2c(C)nn(-c3ccc(N4CCCCC4)nn3)c2C)c1	.	4.8µM*	?	10%[9.26 µM]	?
Nc1nn(-c2ccccc2)nc1C(=O)OCc1ccccc1Br	-1%	?	.	.	.
COc1cccc(NC(=O)COC(=O)CCC(=O)c2cccs2)c1	.	3%	-3%	2%	-4%
SMILES	SMN2 splice up	FLuc counter	Rab9 prom act	ELG1 genotox	NPC1 prom act
CCc1cccc(CC)c1NC(=O)CN1CC(C)SC1=NC1CCCCC1 (centres undefined)	-16%	1%	-10%	0%	-1%
CCCCCN=C(C)c1c(O)c2ccccc2oc1=O	.	17µM*	?	?	?
COc1cccc(OC)c1C(=O)Nc1cccc(NC(=O)c2cccs2)c1	.	?	9%	-22%	13%
O=C(CSc1nnc(-c2ccco2)o1)N1CCCCC1	.	?	3.2µM*	19%	?
CCN(CC)c1ccc2cc(-c3nc4ccccc4[nH]3)c(=O)oc2c1	0%	0.076µM*	0.1µM*	0.15µM*	0.28µM*
COc1ccc(S(=O)(=O)NCC(=O)N(CC(=O)NCc2ccco2)Cc2ccc(F)cc2)cc1	.	1%	-2%	-5%	1%
N#CCC(=O)c1ccccc1Oc1ccc(Cl)cc1	-7%	?	-6%	9%	-6%
Cc1cccc(C(=O)Nc2sc3c(c2C(=O)NC(C)C)CCCC3)c1	-1%	-7%	.	.	.
Cc1cc(C(=O)Nc2sc3c(c2C#N)CCCC3)no1	6.3µM*	2.4µM*	1.6µM*	?	3.2µM*
Cc1ccc(/C=C/C(=O)Nc2nccs2)o1	11µM*	8.5µM*	1.8µM*	?	2.8µM*
CC1CCc2c(C(=O)Nc3ccccn3)csc2C1 (centres undefined)	.	2.1µM*	3.2µM*	?	3.5µM*
N#CCSc1ccc(-c2nc3ccccc3[nH]2)cn1	?	12µM*	?	?	?
CCN(CC)S(=O)(=O)c1ccc2c(c1)N(CC(=O)Nc1c(C)cccc1C)C(=O)C1CCCN21 (centres undefined)	1%	1%	.	.	.
Cc1nc2ccc(NC(=O)Cc3ccc(Br)cc3)cc2s1	.	-17%	1%	3%	-4%
COc1cc(/C=C/c2noc(-c3ccccc3O)n2)ccc1OC(C)=O	.	12µM*	?	13µM*	?
CC(CCc1ccccc1)NC(=O)C(=O)Nc1ccccc1 (centres undefined)	14µM*	?	2.8µM*	?	3.2µM*
COc1ccc(/C(C)=N/NC(=O)c2ccc(NS(=O)(=O)c3cccs3)cc2)cc1	.	21µM*	-3%	2%	2%
CCC(=O)Nc1nc2nc(-c3ccccc3)cc(=O)n2[nH]1	.	?	7%	0%	1%
Cc1cccc(-c2nc(-c3ccc4c(c3)[nH]c(=O)n4C)no2)c1	.	1%	.	.	.
O=C(Cc1ccc(Cl)cc1)NNC(=O)c1ccco1	.	1%	25%	1%	2%
O=[N+]([O-])c1ccc(O)c(C=Nc2ccc3nc(-c4ccccc4)[nH]c3c2)c1	10%[1.84 µM]	5.4µM*	3.2µM*	?	?
COc1ccc(OCCSc2ncnc3nc[nH]c23)cc1	-18%	17µM*	?	?	?
CC(=O)c1cnc(Nc2ccc(C)cc2)s1	?	?	?	?	23%
Brc1ccc(/C=N/Nc2ccccn2)cc1	.	6.7µM*	3.5µM*	?	?
COc1ccc(OC)c(C(=O)COC(=O)c2cccnc2Cl)c1	5%	?	6%	1%	-5%
N#C/C(=N\Nc1ccc(Cl)cc1)C(N)=S	.	19µM*	-14%	-16%	-11%
COc1ccc(/C=C2\SC(=Nc3ccccc3OC)NC2=O)cc1	.	5.4µM*	4%	-1%	-26%
Cc1ccc(NS(=O)(=O)c2c(C)[nH]c(C)c2C(=O)N2CCCCC2)cc1F	.	-1%	-1%	-4%	-5%
